In PubChem BioAssay (NCI) one finds growth data, which are given here for 9 molecules.

The panel holds about 83,000 compounds, 20% with a hit somewhere; the sample as a whole holds those more often.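 Testing used 96-well plates and a 48-hour single-concentration exposure. Example: -40 means 40% of the starting cells died.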 A number with no mark means an inactive call. The source made the active and inactive calls. The calls were made as follows: active = growth percent below 10; inactive = the rest.

Some test systems named below: HCT-15 colon; HT29 colon; SNB-75 CNS; SNB-19 CNS; U251 CNS; PC-3 prostate; SK-MEL-5 melanoma; UACC-62 melanoma; LOX IMVI melanoma; SK-MEL-28 melanoma; SK-MEL-2 melanoma; EKVX NSCLC; SN12C renal; TK-10 renal; ACHN renal; CAKI-1 renal; A498 renal; MOLT-4 leukemia; UO-31 renal; CCRF-CEM leukemia.
What all share (test): NCI-60 one-dose screen, 48 h (100 = growth as untreated, 0 = no growth, -100 = all killed)
Holding throughout (conditions): 10 µM unless noted

Turning to `Cc1ccc(S(=O)(=O)N2CCC(C(=O)Nc3ccc(F)cc3F)CC2)cc1`, the growth with HCT-15 colon is 103%; in the experiment with HT29 colon, 75.5%; with SNB-75 CNS, 93.2%; in the experiment with SNB-19 CNS it was 86.5%; in the experiment with U251 CNS, 101%; with PC-3 prostate, 93.9%. Besides, the growth with SK-MEL-5 melanoma is 64.8%; with UACC-62 melanoma, 86.4%; with LOX IMVI melanoma it was 82.3%; in the experiment on SK-MEL-28 melanoma it was 122%; with SK-MEL-2 melanoma it was 34.2%; in the experiment on EKVX NSCLC it was 94.6%. Also, the growth with SN12C renal is 90.7%; with TK-10 renal it was 85.3%; in the experiment on ACHN renal, 107%; in the experiment on CAKI-1 renal it was 97.8%; in the experiment on A498 renal, 83.7%; in the experiment with MOLT-4 leukemia, 79.2%.

With `Nc1c(C(=O)Nc2cccc(Cl)c2Cl)sc2nc3c(cc12)C(=O)CCC3`, the growth is 75.5% in the experiment with HCT-15 colon; 85.5% with HT29 colon; 54.7% in the experiment with SNB-75 CNS; 70.2% in the experiment with SNB-19 CNS; 120% in the experiment on U251 CNS; 93.7% in the experiment on PC-3 prostate. Besides, the growth with SK-MEL-5 melanoma is 49.8%; in the experiment with UACC-62 melanoma, 64.6%; with LOX IMVI melanoma, 95.5%; in the experiment with SK-MEL-28 melanoma, 65%; in the experiment with SK-MEL-2 melanoma, 38%; with SN12C renal, 86.8%. For the same molecule, the growth in the experiment on UO-31 renal is 78.8%; with TK-10 renal it was 81.9%; in the experiment with ACHN renal, 98.1%; in the experiment with CAKI-1 renal, 79%; in the experiment on A498 renal, -3.22% (active); with CCRF-CEM leukemia it was 86.2%. The growth in the experiment on MOLT-4 leukemia is 106%.

As for `NC(N)=NC(N)=Nc1ccccc1-c1ccccc1`, the growth is 108% in the experiment with HCT-15 colon; 112% with HT29 colon; 97.4% with SNB-75 CNS; 111% in the experiment on SNB-19 CNS; 106% in the experiment with U251 CNS; 103% with PC-3 prostate. Moreover, the growth is 107% in the experiment with SK-MEL-5 melanoma; 108% in the experiment on UACC-62 melanoma; 102% with LOX IMVI melanoma; 109% with SK-MEL-28 melanoma; 109% in the experiment with SK-MEL-2 melanoma; 111% in the experiment on EKVX NSCLC. For the same molecule, the growth with SN12C renal is 105%; in the experiment on TK-10 renal it was 108%; in the experiment with ACHN renal, 106%; in the experiment with CAKI-1 renal, 89.8%; with A498 renal, 113%; with CCRF-CEM leukemia it was 113%. Further, in the experiment with MOLT-4 leukemia, the growth was 98.6%.

With `Cc1cc(C(=O)O)c(N)c(C)n1`, the growth in the experiment on HCT-15 colon was 100%; with HT29 colon, 112%; in the experiment with SNB-75 CNS, 89.4%; in the experiment with SNB-19 CNS, 110%; in the experiment on U251 CNS, 104%; with PC-3 prostate it was 96.4%. The growth with SK-MEL-5 melanoma was 115%; in the experiment with UACC-62 melanoma, 96.6%; in the experiment on LOX IMVI melanoma, 94.7%; with SK-MEL-28 melanoma it was 117%; with SK-MEL-2 melanoma it was 119%; in the experiment on EKVX NSCLC it was 95.4%. For the same molecule, the growth in the experiment with SN12C renal was 106%; in the experiment on UO-31 renal, 83.4%; in the experiment with TK-10 renal it was 101%; with ACHN renal, 109%; in the experiment on CAKI-1 renal, 92.3%; with CCRF-CEM leukemia, 107%. Further, in the experiment with MOLT-4 leukemia, the growth is 101%.

Consider `COc1ccc(Cl)cc1NC(N)=S`, for which the growth in the experiment on HCT-15 colon is 103%; in the experiment on HT29 colon it was 98.7%; with SNB-75 CNS it was 86.6%; in the experiment with SNB-19 CNS, 111%; in the experiment with U251 CNS it was 97.7%; in the experiment with PC-3 prostate, 93%. Moreover, the growth with SK-MEL-5 melanoma was 104%; in the experiment with UACC-62 melanoma, 102%; in the experiment with LOX IMVI melanoma it was 96.7%; in the experiment on SK-MEL-28 melanoma it was 108%; with SK-MEL-2 melanoma, 107%; with EKVX NSCLC it was 105%. Also, the growth in the experiment on SN12C renal is 105%; in the experiment with UO-31 renal, 97%; in the experiment with TK-10 renal it was 89.5%; with ACHN renal, 110%; with CAKI-1 renal, 97.3%; in the experiment with CCRF-CEM leukemia it was 105%. Also, the growth with MOLT-4 leukemia was 99.7%.

For `CCOc1ccc(/C=C/C=N/NC(N)=S)cc1`, the growth is 58.4% in the experiment on HCT-15 colon; 62.1% in the experiment with HT29 colon; 80.9% with SNB-75 CNS; 95.8% with SNB-19 CNS; 90.1% in the experiment with U251 CNS; 94.1% in the experiment on PC-3 prostate. Further, the growth is 96% in the experiment with SK-MEL-5 melanoma; 81.9% in the experiment on UACC-62 melanoma; 77.4% with LOX IMVI melanoma; 102% with SK-MEL-28 melanoma; 108% in the experiment on SK-MEL-2 melanoma; 95.5% in the experiment with EKVX NSCLC. The growth is 80.4% with SN12C renal; 74.1% in the experiment with TK-10 renal; 80.2% in the experiment on ACHN renal; 83.9% in the experiment with CAKI-1 renal; 77.7% with A498 renal; 62.6% in the experiment on CCRF-CEM leukemia. For the same molecule, the growth in the experiment with MOLT-4 leukemia is 35.8%.

Consider `Clc1ccc(/C=C/c2nc(N3CCOCC3)c3nc(Cl)c(Cl)cc3n2)cc1`, for which the growth in the experiment with HCT-15 colon was 94.3%; with HT29 colon it was 105%; in the experiment on SNB-75 CNS, 94.3%; in the experiment on SNB-19 CNS, 101%; in the experiment with U251 CNS, 103%; with PC-3 prostate it was 102%. In addition, the growth was 90.2% in the experiment on SK-MEL-5 melanoma; 106% in the experiment on UACC-62 melanoma; 99.8% in the experiment with LOX IMVI melanoma; 111% in the experiment with SK-MEL-28 melanoma; 110% in the experiment with SK-MEL-2 melanoma; 94.1% with SN12C renal. For the same molecule, the growth is 76.7% in the experiment on UO-31 renal; 107% in the experiment with TK-10 renal; 51.5% with ACHN renal; 109% with CAKI-1 renal; 106% with A498 renal; 106% with CCRF-CEM leukemia. Moreover, the growth in the experiment with MOLT-4 leukemia is 88%.

As for `NS(=O)(=O)c1ccc(CN2C(=O)c3cccc4cccc(c34)C2=O)cc1`, the growth in the experiment on HCT-15 colon was 88.5%; with HT29 colon, 102%; in the experiment on SNB-75 CNS it was 83.9%; with SNB-19 CNS it was 100%; with U251 CNS it was 99%; with PC-3 prostate it was 93.3%. Moreover, the growth in the experiment on SK-MEL-5 melanoma is 96.8%; in the experiment with UACC-62 melanoma it was 97.1%; in the experiment with LOX IMVI melanoma, 96.2%; in the experiment on SK-MEL-28 melanoma, 113%; with SK-MEL-2 melanoma, 93%; in the experiment on SN12C renal, 93.1%. The growth with UO-31 renal is 57.3%; in the experiment on TK-10 renal, 81.8%; in the experiment with ACHN renal it was 88.1%; with CAKI-1 renal, 75.9%; with A498 renal, 108%; with CCRF-CEM leukemia, 85.8%. In the experiment on MOLT-4 leukemia, the growth was 95.5%.

As to `COc1cc2nc(N3CCC[C@@H](NC4=CC(=O)c5ccccc5C4=O)C3)nc(N)c2cc1OC`, the growth was -67.2% (active) with HCT-15 colon; -59.8% (active) in the experiment on HT29 colon; -92.3% (active) in the experiment on SNB-75 CNS; -49.7% (active) in the experiment on SNB-19 CNS; -89.3% (active) with U251 CNS; 23% in the experiment on PC-3 prostate. Also, the growth with SK-MEL-5 melanoma is 94%; in the experiment with UACC-62 melanoma it was 87.8%; in the experiment on LOX IMVI melanoma, -65.3% (active); with SK-MEL-28 melanoma, 109%; with SK-MEL-2 melanoma it was 109%; in the experiment on SN12C renal, 95.9%. Also, the growth in the experiment with UO-31 renal was 46%; with TK-10 renal, -49.3% (active); in the experiment on ACHN renal, 72%; with CAKI-1 renal it was 64.9%; in the experiment with A498 renal it was 107%; with CCRF-CEM leukemia, -20.9% (active). For the same molecule, the growth in the experiment on MOLT-4 leukemia is -37.1% (active).
